The list is not random: actives were taken first. Their share in the collection is about 21%.
TDP1 cell noCPT = qHTS for Inhibitors of human tyrosyl-DNA phosphodiesterase 1 (TDP1): qHTS in cells in absence of CPT | DT40 Tdp1-/- hTDP1 cells, no CPT, ATP luminescence, 48 h | 420,000 tested, 15% active | Potency, µM (series often up to 46.2 µM), hits mostly inhibitors; also: nearly all actives have a fitted effect of over 55% in size
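Readout: luminescence from CellTiter-Glo after 30 min in the dark at RT. Cells: DT40 Tdp1-/- with stable hTDP1, 400/well. Exposure: compounds alone, ≥48 hr, 37 °C.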
D3 ag = activates the human D3 dopamine receptor | 410,000 tested, 0.58% active | D3R DiscoveRx beta-arrestin cells, luminescence, 90 min | max activation, % | P35462; in the data active = max activation above about 30%
Target sequence (P35462 whole entry, looked up): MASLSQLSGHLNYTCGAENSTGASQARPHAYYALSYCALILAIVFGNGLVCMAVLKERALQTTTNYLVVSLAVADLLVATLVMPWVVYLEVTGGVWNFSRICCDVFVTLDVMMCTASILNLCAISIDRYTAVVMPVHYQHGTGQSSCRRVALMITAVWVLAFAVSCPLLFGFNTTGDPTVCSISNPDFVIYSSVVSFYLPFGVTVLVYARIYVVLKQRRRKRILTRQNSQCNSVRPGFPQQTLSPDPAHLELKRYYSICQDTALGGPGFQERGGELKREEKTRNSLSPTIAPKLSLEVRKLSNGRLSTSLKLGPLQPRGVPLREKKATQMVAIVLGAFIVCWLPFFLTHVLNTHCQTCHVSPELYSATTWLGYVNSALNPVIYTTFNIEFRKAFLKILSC
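Agonist-mode cell screen: cells plated at 1500/well and incubated overnight at 37 °C, then exposed to library compounds for 90 min at 37 °C. Detection reagent was added for 30–60 min at room temperature, and luminescence was read.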
DT40 TDP1 CPT = DT40-hTDP1 cell growth loss with CPT; chicken DT40 Tdp1-/-;hTDP1 cells + 20 nM CPT, ATP luminescence, 48 h; Potency, µM (titrated, usually from 46.2 µM), usual class: inhibitors; 420,000 tested, 12% active; AID 686979; also: nearly all actives have a fitted effect of over 55% in size
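Chicken DT40 Tdp1-/- cells complemented with human TDP1, 400 cells/well, exposed to compounds plus 20 nM camptothecin for at least 48 h at 37 C; viability read as ATP content by CellTiter-Glo luminescence.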
DRD3 antagonist = antagonists of human D3 dopamine receptor; P35462; D3R cells, DiscoveRx beta-arrestin luminescence, antagonist mode; hits give low values; max response, negative = inhibition, %; 360,000 tested, 2.5% active; in the data active = max response below about -50%; inconclusive = no clear call, values can overlap the other calls
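Cells plated overnight at 1500 cells/well, then exposed to library compounds with dopamine controls for 90 minutes at 37 degrees C. DiscoveRx reagent added for 30–60 minutes at room temperature; luminescence read, quantitative HTS format.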
IL1B secr inh = blocks inflammasome-driven IL-1 beta release | 360,000 tested, 4.7% active | THP-1 LPS/ATP IL-1B secretion, AlphaLISA, 16 h; hits give low values | activity change, % at 57.5 µM; in the data active = activity change below about -50%; inconclusive = mostly about -30% to -49%
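THP-1 cells pretreated 1 hr with compounds (up to 57.5 uM final), then stimulated with LPS (250 ng/mL final) plus ATP (1.25 mM final); secreted IL-1B measured by AlphaLISA after 16 hr, decreased signal indicating inhibition.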
ClpP mod = qHTS Assay for Activators of ClpP | ATP-dependent Clp protease proteolytic subunit (Bacillus subtilis (strain 168)), P80244 | purified B. subtilis ClpP, FRET peptide cleavage, 20 min | Potency, µM (titrated, usually from 57.5 µM) | 340,000 tested, 1.9% active | AID 651965, 2013; active = well fitted falling curve with a large enough effect; inconclusive = small, poorly fitted or top-dose-only effect; inactive = no such curve, though single readings can be large or run the other way; also: the source files actives as falling curves though it sought activators and does not explain the sign; nearly all actives have a fitted effect of over 65% in size
Target sequence (P80244 whole entry, looked up): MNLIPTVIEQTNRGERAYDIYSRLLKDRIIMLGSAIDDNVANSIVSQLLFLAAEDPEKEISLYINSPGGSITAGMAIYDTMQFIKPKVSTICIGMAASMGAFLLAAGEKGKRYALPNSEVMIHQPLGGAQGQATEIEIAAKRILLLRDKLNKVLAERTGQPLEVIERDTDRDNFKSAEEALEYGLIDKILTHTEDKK
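Buffer: 100 mM Tris/HCl pH8, 100 mM KCl, 0.05% low protease BSA, 2.5% glycerol, 0.01% Tween-20. ClpP 10 microg/mL final; 20 min RT; delta FRET normalized to ADEP and DMSO controls.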
Numbers stand for hits; [ ] = dose if it differs, or a comment. Unless noted, calls follow the shape of the dose curve; as a rule, active = well fitted inhibition curve with a large enough effect; inconclusive = small, poorly fitted or top-dose-only effect; inactive = flat fitted curve, though single readings scatter.

What do the screens show for `Cc1cc(OCC(=O)N2CCc3ccccc3C2)c2c(-c3ccccc3)cc(=O)oc2c1`?
TDP1 cell noCPT: inconclusive; D3 ag: inactive; DT40 TDP1 CPT: 23µM; DRD3 antagonist: inactive; IL1B secr inh: inactive; ClpP mod: inactive

Results for CC(C)C[C@@H](CN1CCC[C@@H]1CN1C(=O)C(=O)NC[C@@H]1Cc1ccccc1)N1C[C@H](Cc2ccccc2)N(CC2CCCCCC2)C(=O)C1=O ?
TDP1 cell noCPT: inconclusive; D3 ag: inactive; DT40 TDP1 CPT: inconclusive; DRD3 antagonist: inactive; IL1B secr inh: inactive; ClpP mod: inactive

How did CC1CC(=O)N(c2ccc(NCCc3ccc(O)cc3)c([N+](=O)[O-])c2)C1=O (centres undefined) do in these assays?
TDP1 cell noCPT: 15µM; D3 ag: inactive; DT40 TDP1 CPT: 16µM; DRD3 antagonist: inactive; IL1B secr inh: inactive

How did CC(=O)/C(C#N)=C1\NC(=O)C(Cc2cc(Cl)ccc2Cl)S1 (centres undefined) do in these assays?
TDP1 cell noCPT: 3.26µM; D3 ag: inactive; DT40 TDP1 CPT: inconclusive; DRD3 antagonist: inactive; IL1B secr inh: inactive; ClpP mod: inactive

How did COC(=O)C1CCN(Cc2ccc3c(c2)CN(C(=O)c2cc(C4CC4)on2)CCO3)CC1 do in these assays?
TDP1 cell noCPT: inactive; DT40 TDP1 CPT: inactive[9.04 µM]

Results for c1ccc(-c2ccccc2OCCCN2CCCCCC2)cc1 ?
TDP1 cell noCPT: inconclusive; D3 ag: inactive; DT40 TDP1 CPT: inconclusive; DRD3 antagonist: inconclusive; IL1B secr inh: inconclusive; ClpP mod: inactive

Results for CCOc1ccc2[nH]c(C(=O)N/N=C/c3ccccc3OC)cc2c1 ?
TDP1 cell noCPT: 7.3µM; D3 ag: inactive; DT40 TDP1 CPT: 5.8µM; DRD3 antagonist: inactive; IL1B secr inh: inactive; ClpP mod: inactive

How did COc1cc(/C=N/NC(=O)c2cc(-c3c(C)nn(-c4ccccc4)c3C)n[nH]2)ccc1O do in these assays?
TDP1 cell noCPT: inconclusive; D3 ag: inactive; DT40 TDP1 CPT: 23µM; DRD3 antagonist: inactive; IL1B secr inh: inactive; ClpP mod: inactive

What do the screens show for `O=C(CSc1ncc2c(n1)-c1ccccc1N(Cc1ccc(F)cc1)S2(=O)=O)c1ccc(Br)cc1`?
TDP1 cell noCPT: inconclusive; D3 ag: inactive; DT40 TDP1 CPT: inactive; ClpP mod: inactive

Results for Cc1ccc(N=Cc2c(O)n(-c3cc(Cl)ccc3N3CCOCC3)c(=O)c3ccccc23)cc1C ?
TDP1 cell noCPT: 6.5µM; D3 ag: inactive; DT40 TDP1 CPT: 7.3µM; DRD3 antagonist: inactive; IL1B secr inh: inconclusive; ClpP mod: inactive

Results for CCc1ccc(OCC(=O)OCC(=O)c2ccc3c(c2)NC(=O)CO3)cc1 ?
TDP1 cell noCPT: inactive; D3 ag: inactive; DT40 TDP1 CPT: inactive; DRD3 antagonist: inactive; IL1B secr inh: inactive; ClpP mod: inactive

How did O=C(c1ccc(Br)cc1)N1CCCC1 do in these assays?
TDP1 cell noCPT: inactive; D3 ag: inactive; DT40 TDP1 CPT: inactive; DRD3 antagonist: inactive; IL1B secr inh: inactive; ClpP mod: inactive

What do the screens show for `COc1cc(CN(C(=O)c2ccccc2)c2ccccn2)cc(OC)c1OC`?
TDP1 cell noCPT: inconclusive; D3 ag: inactive; DT40 TDP1 CPT: inconclusive; ClpP mod: inactive

What do the screens show for `S=c1[nH]ncn1/N=C/c1ccc(N2CCOCC2)cc1`?
TDP1 cell noCPT: inactive; D3 ag: inactive; DT40 TDP1 CPT: inactive; DRD3 antagonist: inconclusive; IL1B secr inh: inactive; ClpP mod: inactive

Results for S=C(NCc1ccc(Cl)cc1)Nc1ccccc1 ?
TDP1 cell noCPT: 21µM; D3 ag: inactive; DT40 TDP1 CPT: inconclusive; DRD3 antagonist: inactive; IL1B secr inh: inactive

How did COc1ccc(-n2cc3ccc([N+](=O)[O-])cc3n2)cc1 do in these assays?
TDP1 cell noCPT: 29µM; D3 ag: inactive; DT40 TDP1 CPT: inconclusive; DRD3 antagonist: inactive; IL1B secr inh: inactive

What do the screens show for `COc1ccc(NC(=O)CCC(=O)N2CCOCC2)c([N+](=O)[O-])c1`?
TDP1 cell noCPT: inactive; D3 ag: inactive; DT40 TDP1 CPT: inactive; DRD3 antagonist: inactive; IL1B secr inh: inactive; ClpP mod: inactive

Results for Cc1c(C(=S)Nc2ccccc2)cnn1-c1ccccc1 ?
TDP1 cell noCPT: inactive; D3 ag: inactive; DT40 TDP1 CPT: 21µM; DRD3 antagonist: inconclusive; IL1B secr inh: inactive; ClpP mod: inactive

What do the screens show for `CCS(=O)(=O)c1ncc(Cl)c(C(=O)N(Cc2ccccc2)c2ccc(OC)cc2)n1`?
TDP1 cell noCPT: 0.65µM; D3 ag: inactive; DT40 TDP1 CPT: 1µM; ClpP mod: inactive

Results for CC(=O)Nc1c(C)nn(-c2ccccc2)c1N1CCC(C(=O)NCc2ccc(F)cc2)CC1 ?
TDP1 cell noCPT: inactive; D3 ag: inactive; DT40 TDP1 CPT: inactive; ClpP mod: inactive

How did Cc1[nH]c(=O)c(C#N)c2c1CCCC2 do in these assays?
TDP1 cell noCPT: inconclusive; D3 ag: inactive; DT40 TDP1 CPT: inactive; DRD3 antagonist: inactive; IL1B secr inh: inactive; ClpP mod: 28.2µM

Results for COc1ccc(OC)c(N=CC2=C(O)CC(C)(C)CC2=O)c1 ?
TDP1 cell noCPT: inactive; D3 ag: inactive; DT40 TDP1 CPT: inactive; DRD3 antagonist: inactive; IL1B secr inh: inactive; ClpP mod: inactive

How did C=CCOc1ccc2c(CC)cc(=O)oc2c1C do in these assays?
TDP1 cell noCPT: inactive; D3 ag: inactive; DT40 TDP1 CPT: inactive; DRD3 antagonist: inactive; IL1B secr inh: inactive; ClpP mod: 25µM

What do the screens show for `CC(=O)NC(=S)Nc1ccc(NC(=S)NC(=O)c2cccs2)cc1`?
TDP1 cell noCPT: inactive; D3 ag: inactive; DT40 TDP1 CPT: inactive; DRD3 antagonist: inactive; IL1B secr inh: inactive; ClpP mod: inactive

How did S=C(NCc1ccc2c(c1)OCO2)NC1CCN(Cc2ccccc2)CC1 do in these assays?
TDP1 cell noCPT: inconclusive; D3 ag: inactive; DT40 TDP1 CPT: inconclusive; DRD3 antagonist: -60; IL1B secr inh: inconclusive

What do the screens show for `CC(=O)Nc1ccc(N=Cc2ccc(OCc3ccccc3)cc2)cc1`?
TDP1 cell noCPT: inactive; D3 ag: inactive; DT40 TDP1 CPT: inactive; DRD3 antagonist: inactive; IL1B secr inh: inactive; ClpP mod: inactive

How did CCCCc1nc2cc(C(=O)NCCc3c(C)n[nH]c3C)ccc2o1 do in these assays?
TDP1 cell noCPT: inactive; D3 ag: inactive; DT40 TDP1 CPT: inactive; DRD3 antagonist: inactive; IL1B secr inh: inactive; ClpP mod: inactive

What do the screens show for `Cn1cccc1C(=O)OCC(=O)N1CCc2ccccc2C1`?
TDP1 cell noCPT: inactive; D3 ag: inactive; DT40 TDP1 CPT: inactive; DRD3 antagonist: inactive; IL1B secr inh: inconclusive; ClpP mod: inactive
